Screening data: PubChem, Johns Hopkins Ion Channel Center
KCNQ2 inh – inhibitors of rat KCNQ2 potassium channel | CHO-K1 KCNQ2, FluxOR thallium flux, 20 min; hits give low values | O88943 | B-score at 10 µM | 310,000 compounds, 1.1% hits;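 active = fluorescence ratio B-score at most minus 3 library SDs, with starting brightness B-score within 2 library SDs, cut at about -5.5 in these data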
Target sequence (O88943 whole entry, looked up): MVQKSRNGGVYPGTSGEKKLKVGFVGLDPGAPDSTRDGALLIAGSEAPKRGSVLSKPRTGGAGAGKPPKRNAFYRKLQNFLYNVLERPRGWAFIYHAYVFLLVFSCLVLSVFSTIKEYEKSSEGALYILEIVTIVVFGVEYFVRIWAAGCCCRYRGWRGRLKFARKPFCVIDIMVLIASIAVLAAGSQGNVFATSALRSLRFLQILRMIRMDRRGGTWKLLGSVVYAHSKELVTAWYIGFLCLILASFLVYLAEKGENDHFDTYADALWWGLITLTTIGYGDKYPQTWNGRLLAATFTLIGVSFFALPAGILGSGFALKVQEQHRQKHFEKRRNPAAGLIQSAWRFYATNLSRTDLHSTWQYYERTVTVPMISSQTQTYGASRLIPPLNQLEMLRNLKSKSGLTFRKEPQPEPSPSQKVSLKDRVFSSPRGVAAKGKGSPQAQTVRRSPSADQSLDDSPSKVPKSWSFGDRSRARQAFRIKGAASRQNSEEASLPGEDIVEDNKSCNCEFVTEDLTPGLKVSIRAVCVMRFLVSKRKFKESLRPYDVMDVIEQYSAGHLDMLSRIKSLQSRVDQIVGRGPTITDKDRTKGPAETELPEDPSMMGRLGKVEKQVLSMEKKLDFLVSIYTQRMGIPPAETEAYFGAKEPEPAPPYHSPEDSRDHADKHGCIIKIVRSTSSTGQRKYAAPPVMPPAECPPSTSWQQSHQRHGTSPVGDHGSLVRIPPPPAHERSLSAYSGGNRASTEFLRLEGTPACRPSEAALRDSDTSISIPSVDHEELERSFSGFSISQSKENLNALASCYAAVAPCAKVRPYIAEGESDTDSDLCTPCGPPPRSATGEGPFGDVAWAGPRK
KCNQ2 pot – enhances the rat KCNQ2 potassium channel. O88943. CHO-K1 KCNQ2, FluxOR thallium flux fluorescence; hits give high values. B-score at 10 µM. 310,000 compounds, 0.54% hits;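 active = fluorescence ratio B-score at least 3 SD of library B-scores, with initial fluorescence B-score within 3 of them, cut at about 5.3 in these data; same plate scores as AID 2156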;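 note: B-score of peak minus minimum over baseline fluorescence ratio after K+ and Tl+ stimulus; positive B-score means potentiation of KCNQ2 with more thallium influx and brighter signal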
Starred values were filed as active, the others as inactive; i = inactive; x = not tested or not shown. A selection: hits, their analogues and other compounds. The true share with any hit is near 1.6%.

SMILES	KCNQ2 inh	KCNQ2 pot
COC(=O)CSc1nc2c(c(-c3ccc(O)cc3)c1C#N)CCCC2	i	x
O=C(COc1ccccc1)NCC(c1ccco1)N1CCN(c2ccccc2F)CC1 (centres undefined)	-7*	-7
COc1ccccc1OCC(=O)Nc1ccccc1C(=O)N1CCCC1	i	0.04
Cn1c2ccccc2c(=O)c2c(=O)n(C3CCCCC3)c(-c3ccco3)nc21	i	6.7*
Cc1ccc(C)c(NC(=S)NNC(=O)c2csc3c2CCCC3)c1	i	2.6
CCOc1ccc(/C=C/C(=O)N(C)CC(=O)Nc2cccc(F)c2)cc1OCC	i	0.09
CC12CCC(C/C1=N\N=C1\NC(=O)/C(=C\c3ccc(Cl)cc3)S1)C2(C)C (centres undefined)	i	13*
Cc1cc(OCCCCn2ccnc2)cc(C)c1Cl	i	x
Clc1cccc(CSc2nnc(-c3sccc3-n3cccc3)o2)c1	i	x
NC(=O)CSc1nc2c(c(=O)n1-c1ccccc1)C1(CCCCC1)Cc1ccccc1-2	i	0.74
O=C(Nc1nc2ccc(F)cc2s1)c1ccccn1	i	16*
CCc1nnc(NC(=O)c2cc(C)nc3ccccc23)s1	-6.3*	-6.3
COC(=O)CCC(=O)N1CCCC(N2CCN(c3ccc(OC)cc3)CC2)C1 (centres undefined)	i	x
C=CCc1cccc(/C=N/NC(=O)c2ccccc2Br)c1O	i	9.6*
O=C(CSc1nc(=O)n2ccccc2n1)NC1CCCCC1	i	x
Cc1cc(C)nc(NCC(O)CNc2ccccc2C)n1 (centres undefined)	i	0.82
Cc1ccc(N2CC(=O)N(NC(=O)c3sc4nc(C)cc(C)c4c3N)CC2=O)cc1	i	x
COc1ccc(C(CNC(=O)C(C)Oc2ccc(Br)cc2)N2CCOCC2)cc1 (centres undefined)	i	x
O=C(CCC(=O)N(CC(=O)NC1CCCC1)Cc1ccc(F)cc1)Nc1nccs1	i	0.68
Cc1ccc(S(=O)(=O)N(C)c2ccc(OCC(=O)N3CCCCC3)cc2)cc1	i	0.88
N#Cc1ccc(COC(=O)c2ccc(N3CCCC3)c([N+](=O)[O-])c2)cc1	-6.8*	-6.8
COc1ccc(S(=O)(=O)N2CCCC(C(=O)N3CCOCC3)C2)cc1Cl (centres undefined)	-5.6*	-5.6
O=C(OCC(=O)N1CCN(C(=O)COC(=O)c2ccc(O)cc2O)CC1)c1ccc(O)cc1O	i	x
O=Cc1coc2ccc3ccccc3c2c1=O	-8.1*	-8.1
CCOC(=O)c1c(NC(=S)NC)sc2c1CC(C)(C)SC2	i	11*
SMILES	KCNQ2 inh	KCNQ2 pot
CCSc1ccc(-c2cccc([N+](=O)[O-])c2)nn1	i	0.41
CC(C)(C)C(=O)Cn1c(=N)n(Cc2ccccc2)c2ccccc21	-6.2*	-6.2
COc1ccccc1N=Cc1c(C)[nH]n(-c2ccc(C)cc2C)c1=O	i	x
CC1CCc2c(sc(NC(=O)c3c([N+](=O)[O-])cnn3C)c2C(N)=O)C1 (centres undefined)	i	1
Cc1nc(SCC(=O)NC(C)(C)C)c2c(-c3cccs3)csc2n1	-6.2*	-6.2
Cc1ccccc1OCC(=O)NNC(=O)CSc1nc(N)cc(N)n1	i	1.6
COC(=O)C1C2CCC(C2)C1C(=O)OCC(=O)c1ccccc1 (centres undefined)	i	x
Cc1ccc(C)c(N(CC(=O)NC2CCCC2)C(=O)c2oc(C(C)(C)C)cc2C)c1	-6.6*	-6.6
CN(Cc1c(F)cccc1Cl)C(=O)c1cnc2ccccc2n1	i	x
Cc1ccc(NC(=O)c2cc(C)nc3ccccc23)c(C)c1	-5.9*	-5.9
COc1ccccc1CNC(=O)C1CCCN(S(=O)(=O)c2ccc3c(c2)C(C)(C)C(=O)N3C)C1 (centres undefined)	i	x
O=C(NC(=S)N1CCc2ccccc21)C1CCC1	i	0.25
C/C(=C\C(=O)c1ccc(Cl)cc1)Nc1ccc(Br)cc1	-6*	-6
CCCn1c(Nc2cccc(OC)c2)nc2ccccc21	i	x
O=C(Cn1nnc2c(cnn2-c2ccccc2)c1=O)NCc1cccs1	i	x
C[C@H]1COC2=C1C(=O)C(=O)c1c2ccc2c1CCCC2(C)C	-6.2*	-6.2
Cc1ccc2c(c1)C(c1ccccc1)N(C(=O)c1c(F)cccc1Cl)CC(=O)N2 (centres undefined)	i	x
Cc1ccccc1CS(=O)(=O)c1nnc([C@H](CC(C)C)NC(=O)OC(C)(C)C)o1	-5.6*	-5.6
CC1(C)CC[C@]2(CO)[C@@H](O)C[C@]3(C)C(=CCC4[C@@]5(C)CC[C@H](O)C(C)(C)C5CC[C@]43C)[C@@H]2C1 (some centres undefined)	i	x
COc1cccc(OC)c1OCCCOc1cccc2cccnc12	-5.6*	-5.6
CCOCCCn1c(=O)c2ccccc2n2c(=S)[nH]nc12	i	0.58
Cc1ccc(-c2c(C#N)c(N)nc3c2CCCCC3)o1	i	0.57
COCCOc1ccc(C(F)(F)F)cc1NC(=O)c1ccc(C)cc1	i	x
CCc1nnc(NC(=O)C2CCCN2C(=O)Nc2ccc(Cl)cc2)s1 (centres undefined)	i	0.22
